Results from the supplement of paper PMC3334620.
Whole data set: some 33,000 sequences, median “E-score (-0.5 to 0.5)” near -0.012, cut for the highest 2% near 0.27. For the sample, the highest values were picked, then their nearest neighbours and some sequences at random.

Molecular target: T1, Vhr1 (UniProt P40522)
T1 sequence: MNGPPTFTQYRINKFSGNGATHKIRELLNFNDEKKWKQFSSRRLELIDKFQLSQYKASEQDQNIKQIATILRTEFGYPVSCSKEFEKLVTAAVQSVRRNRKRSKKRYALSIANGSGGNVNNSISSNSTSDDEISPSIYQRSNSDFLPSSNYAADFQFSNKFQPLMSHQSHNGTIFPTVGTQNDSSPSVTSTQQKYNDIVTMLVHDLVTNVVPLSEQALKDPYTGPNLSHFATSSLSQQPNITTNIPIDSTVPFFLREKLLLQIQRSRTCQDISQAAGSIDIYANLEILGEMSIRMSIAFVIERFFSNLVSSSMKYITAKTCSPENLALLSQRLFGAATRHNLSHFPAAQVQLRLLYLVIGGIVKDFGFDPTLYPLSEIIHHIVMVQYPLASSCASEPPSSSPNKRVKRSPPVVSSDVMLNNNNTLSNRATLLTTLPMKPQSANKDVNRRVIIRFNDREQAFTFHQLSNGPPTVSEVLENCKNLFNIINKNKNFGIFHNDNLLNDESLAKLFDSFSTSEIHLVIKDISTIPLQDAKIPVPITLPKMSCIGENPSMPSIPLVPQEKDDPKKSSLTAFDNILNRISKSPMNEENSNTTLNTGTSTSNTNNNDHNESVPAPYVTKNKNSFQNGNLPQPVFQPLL
Assay: PBM E-score (8-mer binding enrichment) (E-score (-0.5 to 0.5)); higher = stronger / more preferred TF binding
Settings: protein concentration: 200 nM; construct: GST-full length
Procedure: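 Universal 'all 10-mer' protein binding microarrays (Agilent AMADID 015681) probed with GST-tagged S. cerevisiae TFs (full-length or DBD) made by in vitro transcription/translation (PURExpress), about 100-200 nM. Bound TF was detected with fluorescent anti-GST. Each ungapped 8-mer (which stands for itself and its reverse complement) is scored by the PBM enrichment score (E-score), a modified Wilcoxon-Mann-Whitney statistic from -0.5 to +0.5, computed with the Universal PBM Analysis Suite. Scale: above 0.35 generally sequence-specific binding.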

Sequence	PBM E-score
CACCCACA	0.241
ATGATTTC	0.249
AGACTCCA	0.133
CATGTTGC	0.0935
AATAATCA	0.203
ACAGTCAA	0.0811
CGAAACCC	-0.0543
CCTCATGC	0.0272
CTGCACAC	0.045
GAACTAGC	-0.118
ACAACGCT	0.0591
ACTAAAAT	-0.0643
CCCCCAGC	-0.15
ACTTAGAC	-0.127
CACACATA	0.204
ATGGCTCC	0.325
CTCGAGTC	0.235
AAGTCACC	0.301
AGTGCACA	0.0902
ACTTCTTC	-0.00857
ACAATATC	0.0645
AACCATGC	0.234
GGAGATCC	-0.0359
GCTGACCC	0.0256
ACTCCGAC	0.332
AAGCCTCG	0.00094

Sequence	PBM E-score
CCGCCTTC	0.0298
ATGATTAA	0.264
AAAGGTCA	-0.173
ACCAGTCC	-0.0311
CTAGGGGC	-0.146
CCCCGCCC	0.258
CACCATGA	0.143
GACCCTAA	-0.109
CTGTCACA	0.025
CCGACTCG	0.238
AGTTAGGC	-0.144
ATGGGTGG	0.242
AGATATAT	0.131
AAATCACG	0.173
ACTGCTCA	0.0795
ATTATACC	0.112
CCATCTGC	0.0983
GCGAAACC	-0.0227
GCAGCGAC	0.167
GTCCGGAC	0.273
ACAGTGGA	-0.0091
TGAGTCCA	0.3
CGGAGTAA	0.0314
AGTCGCCC	0.346
ACTGAGCT	-0.0929
CATCATCA	-0.0217

Sequence	PBM E-score
TATAGTAA	0.15
GGTGCAAC	-0.183
AAAATTCA	-0.128
CGCCAAGA	-0.0615
ACGATTCA	0.112
GGCGCGCA	0.121
AAGTGCGT	-0.0339
ACGGTCAT	0.156
ACTCACCT	0.244
CTACTATA	0.168
AACCAATT	0.0547
ACGACCCT	-0.139
ACCGACTA	-0.0288
ACAGTGGG	-0.133
ACTCACAC	0.39
CTCGCGAC	0.242
TAGAGGGA	-0.0999
ACCGAGTC	0.254
TGAGTCAA	0.419
CAAGTGAC	-0.00136
CCTTCCCC	0.0876
AGGTAATC	0.104
AGAGGCTG	-0.116
CATGTTCG	0.0242
CGGAGTCC	0.324
AACGAATC	0.125

Sequence	PBM E-score
AGAGAGTC	0.215
CGTCACCC	-0.047
CATGCATC	0.28
ACCTATAG	-0.144
AGAGCGAC	0.0123
AGTCGGCG	0.293
CACTAACA	0.177
CATCCTCG	0.124
AGTAGTTG	0.29
AGGGTTGC	-0.068
CTGAGTAC	0.175
TCTCACAA	0.0793
CATACTCC	0.125
CACGTGAC	0.108
ACCGAGTG	0.13
ACCCACAC	0.185
CTTACTCC	0.0868
CGAGTCAC	0.467
CGTGACCC	0.141
CACTGCCG	0.173
ACAGTATA	0.11
ACCTGACT	0.374
ATTATTGA	0.036
ACTCGCGG	0.209
CGACTGTC	0.102
ACGGGTCA	-0.077

Sequence	PBM E-score
GCAGCTCA	-0.254
GAATCGAC	-0.005
ATCATATC	0.3
CCCGATGC	-0.18
CCTCTGCC	-0.286
AAGAAGCT	-0.191
CGACTCCC	0.321
AGGAGTTG	-0.00747
CTGGTAGA	0.0523
CTAATGAA	0.0817
CCGCGCGG	0.346
GGAGTCCA	0.163
GGTTTCTA	-0.122
GCCATGAA	0.0605
GCCATAGC	-0.0742
ATCACACA	0.282
ACCCATAG	0.0609
CCGTGGCG	0.189
CGTTAGAA	-0.323
CAGATTCA	-0.232
TAGTTGAA	0.134
GTATCATA	0.288
ACCCACTG	0.22
GCATTGAA	-0.0212
GAGGTTAC	0.0302
GTAGTCAA	0.262

Sequence	PBM E-score
CCGTTTAG	-0.0628
TCATGAGA	0.101
CAAGACTA	-0.0514
CCATCCTC	0.0474
ATACTACG	-0.0642
ACCCTCCT	-0.116
ATTCATAG	0.0981
AAATCATT	-0.011
GCAATGGA	-0.128
ACGAACCC	-0.119
CTATCGGA	-0.237
GACTCGCA	0.319
AGTCATTG	0.389
AATGATTA	0.304
GCGCTGGA	0.168
AACTAGAA	-0.115
ACGATGCT	0.0556
GGCCACTA	-0.00131
CCTGACAC	0.188
ATGATACA	0.289
CATACTAG	0.238
AGGGTGGG	0.282
AGAGCCCT	-0.165
ACGACGCC	-0.036
CAATCTAA	-0.13
CCACCTGG	-0.0837

Sequence	PBM E-score
AGGTGGAA	0.0199
AGTCGGCC	0.278
GAGGATAA	0.0571
CAGACTCA	0.27
CAGGGGCG	0.301
CTCCCGCC	0.0303
CACCTAGA	-0.0265
ATGGGCTC	0.272
GCAATTCC	-0.163
GTCACTCA	0.325
AAGCGATT	-0.0711
CGCGAGTA	0.112
GGTAGTGA	0.159
AATCTAGA	-0.14
AGTTTGAT	0.0522
CTGATTAC	0.278
CATAGTCA	0.37
CAGACTAC	0.136
CAGCAAGA	-0.0328
CTAGCCTA	-0.153
CTCACTGA	0.14
GCTATGAC	0.201
CTTAGTCC	0.0119
AACTAAAT	-0.0313
ACCACATA	0.125
ACCACATG	0.262

Sequence	PBM E-score
CAAGTCAA	-0.0643
AGGAGTGA	0.00535
CGAAGAAC	0.0807
AATAGTCA	0.344
ATAGCGTA	-0.0276
ATGTCATA	0.106
ACGTTATG	-0.0459
ACCCGATG	0.137
CGAGTTCC	0.0292
CCTACACG	-0.0152
ATGGTATG	0.00124
ACGAATCA	0.336
ATCACTGA	0.136
GGTCATGA	0.239
GATGTATA	0.242
ATTCGGCG	-0.00502
ACCGATTC	-0.0343
GGAATCAA	0.154
ACTATGAT	0.351
CTTGCAAC	0.0737
AGTCGCTC	0.237
AGTCATGC	0.443
AAGTCATA	0.316
CTGACTTC	0.195
CAAGCAAG	-0.0582
AACGAGTT	-0.117

Sequence	PBM E-score
AGTAGTTA	0.0583
GTATAGAC	0.145
AGTGAGTA	0.192
GCTCTGCA	-0.201
CATGGAGA	0.155
AGTACACG	0.0779
AACCTGAG	-0.0364
AATATATT	0.284
CTCAATCA	0.33
ATCAGGCC	-0.0546
CTAAAGAG	-0.0856
CGACTCAC	0.448
CGATCGCA	0.178
CGTAGTCA	0.372
CGACTACG	0.188
GCTGATTA	0.197
CTCACGCA	0.29
CTCGACTA	0.163
ATCGGTGA	0.181
GTGCGCGA	0.0151
GCCTCAAA	-0.0409
AAGTTTGT	-0.034
ACTCATCT	0.199
AGGGTGGA	0.0785
AATTAGTC	0.29
GGTCGCGA	0.194

Sequence	PBM E-score
CAATCACG	0.211
TCCTGACA	0.107
CGGGAGTC	0.386
ACTGAGTC	0.454
GGGAATAA	-0.0372
ACATAGCT	-0.216
GAACCTGA	0.0239
TAGCGCAA	-0.0984
AGCATCAG	0.0568
ACTGATTA	0.147
AAAGTACA	0.071
CCGGACTC	0.303
ACCACAAC	0.258
GCCTTAGA	-0.114
CGAGCTCG	0.307
CCAGACAC	-0.0651
CATGATTC	0.424
TATATATA	0.318
CATACCCC	0.105
CCGTCATA	0.139
TCGACTAA	0.207
CAAGACTG	-0.0294
GCAGTCAC	0.353
CCCAACTC	0.134
AACTCAGA	0.0696
GAATTAGA	-0.172

Sequence	PBM E-score
GCGAGTAA	0.2
AACCCATT	0.0791
TGGTTGAA	-0.0692
AGCATCTC	0.0587
AAGACTAC	0.122
AGTCACGG	0.417
ACAGTCAC	0.242
ACAGTCAT	0.318
ATGGCTTC	0.00791
CAGTCGTA	0.132
CTAGCGAC	-0.00899
GATCATAC	0.114
GGCGGGAA	-0.0569
GATCACGC	0.193
AGGACTAC	0.067
AATGACTA	0.353
CTCACCTA	0.103
TATAAGCA	0.00418
GACTCCGC	0.38
ATAATACC	0.212
AAACTGGG	-0.192
AGGTGGAG	-0.191
AGATGGGC	-0.0228
AATCGTGT	0.0868
ATAGTCAT	0.411
CCATTCGA	-0.172

Sequence	PBM E-score
ACAAGTGA	-0.154
TCATGCGA	0.285
GGAAACGA	0.0811
TACGCCAA	-0.241
AGGAGTCC	0.165
AACCAATG	0.209
AGAACGAC	0.00162
ACGACTGC	-0.0133
ATCATGAA	0.118
AATGAGTC	0.426
AGAGTCTC	0.191
GCCGTCTA	0.00852
TAGTGTGA	0.088
AGGCAGCC	-0.0232
GGAATTCC	-0.279
ACACTTAG	0.00688
ACTCGGAG	0.29
CATCGATG	0.302
GTAGCTCA	0.0143
AGATTGGA	-0.0483
TGTCGGAA	0.0453
CCAATACG	-0.209
AGACTAAA	0.0442
CTATATAC	0.241
CAAATCAG	-0.0128
GGTCGACA	-0.0223

Sequence	PBM E-score
AAAGCCAT	-0.0236
AGTCACCC	0.446
CACTCGAG	-0.029
TGACTAAA	0.326
GGCAAAGA	-0.0131
GATCCCTA	-0.0993
CCTCATGA	0.0599
ACACACCT	0.283
AGTGCGCA	0.112
ATGGTAGG	0.104
GCGACTCC	0.414
AGGAGTCG	0.339
CATCATGC	0.201
AATATATG	0.19
AATCATAT	0.296
ATTGAAGC	-0.163
CAAAGCCG	-0.295
CCCAATAG	-0.0738
ACTCACAT	0.286
CACTCACG	0.238
CGGCAGCC	0.282
CCGTCACC	-0.114
AGTTCTAG	-0.127
GACCCACC	0.224
AAATCACC	0.312
AAGCTACC	0.00426

Sequence	PBM E-score
GACCCATA	0.251
GGCAGACA	-0.0678
CCTCACAG	0.0151
GGAGGGGA	0.219
ACATAACA	0.0352
ATGTAGTG	0.114
AATCATGA	0.331
AATGATTC	0.406
ACTCATAG	0.264
ATTCATGC	0.21
AACGACTA	0.0488
ACTAGACG	-0.048
ATGGAATA	0.117
TCATAACA	0.272
CGTCAGGA	-0.0893
